From PubChem BioAssay AID1159580 (chemical genetic matrix, 2015)
Among all 5,500 compounds or so, about 2,000 (36%) were called active. Inconclusive results (about 18%) are left out. No stated cut-off is given here; in the data, active means normalized growth mostly below about 0.91 (no sharp cut-off); inconclusive means no clear call, values can overlap the other calls; inactive means mostly above about 0.92. Some of the results follow.

Experiment: chemical genetic growth profiling, strain panel (AID 1159580);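 further: tested at 20 µM; growth read once vehicle control cultures reached saturation at 30 °C; 1 = growth at the plate median or of vehicle wells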
Conditions: S. cerevisiae deletion strains, growth OD
[1] = locus YAR019C, strain CDC15, stronger effect = lower value
[2] = locus YBL105C, strain PKC1, stronger effect = lower value
[3] = locus YBR135W, strain CKS1, stronger effect = lower value
[4] = locus YBR136W, strain MEC1, stronger effect = lower value
[5] = locus YBR160W, strain CDC28, stronger effect = lower value
[6] = locus YDL017W, strain CDC7, stronger effect = lower value
[7] = locus YDL028C, strain MPS1, stronger effect = lower value
[8] = locus YDL101C, strain DUN1, stronger effect = lower value
[9] = locus YDL108W, strain KIN28, stronger effect = lower value
[10] = locus YDL132W, strain cdc53, stronger effect = lower value
[11] = locus YDL214C, strain PRR2, stronger effect = lower value
[12] = locus YDR052C, strain DBF4, stronger effect = lower value
[13] = locus YDR054C, strain cdc34, stronger effect = lower value
[14] = locus YDR226W, strain ADK1, stronger effect = lower value
[15] = locus YDR477W, strain SNF1, stronger effect = lower value
[16] = locus YER123W, strain YCK3, stronger effect = lower value
[17] = locus YER133W, strain GLC7, stronger effect = lower value
[18] = locus YFL009W, strain cdc4, stronger effect = lower value
[19] = locus YFL029C, strain CAK1, stronger effect = lower value
[20] = locus YFR003C, strain YPI1, stronger effect = lower value
[21] = locus YFR019W, strain FAB1, stronger effect = lower value
[22] = locus YFR028C, strain CDC14, stronger effect = lower value
[23] = locus YGR040W, strain KSS1, stronger effect = lower value
[24] = locus YGR052W, strain FMP48, stronger effect = lower value
[25] = locus YGR092W, strain DBF2, stronger effect = lower value
[26] = locus YHR030C, strain SLT2, stronger effect = lower value
[27] = locus YHR079C, strain IRE1, stronger effect = lower value
[28] = locus YHR082C, strain KSP1, stronger effect = lower value
[29] = locus YHR205W, strain SCH9, stronger effect = lower value
[30] = locus YIL147C, strain SLN1, stronger effect = lower value
[31] = locus YJL095W, strain BCK1, stronger effect = lower value
[32] = locus YJL128C, strain PBS2, stronger effect = lower value
[33] = locus YJL157C, strain FAR1, stronger effect = lower value
[34] = locus YJR016C, strain ILV3, stronger effect = lower value
[35] = locus YJR066W, strain TOR1 (second series), stronger effect = lower value
[36] = locus YJR066W, strain TOR1, stronger effect = lower value
[37] = locus YKL048C, strain ELM1, stronger effect = lower value
[38] = locus YKL067W, strain YNK1, stronger effect = lower value
[39] = locus YKL101W, strain HSL1, stronger effect = lower value
[40] = locus YKL193C, strain SDS22, stronger effect = lower value
[41] = locus YKL203C, strain TOR2, stronger effect = lower value
[42] = locus YLR113W, strain HOG1, stronger effect = lower value
[43] = locus YLR133W, strain CKI1, stronger effect = lower value
[44] = locus YLR403W, strain SFP1, stronger effect = lower value
[45] = locus YML070W, strain DAK1, stronger effect = lower value
[46] = locus YMR001C, strain CDC5, stronger effect = lower value
[47] = locus YMR205C, strain PFK2 (second series), stronger effect = lower value
[48] = locus YMR277W, strain FCP1, stronger effect = lower value
[49] = locus YNL006W, strain LST8, stronger effect = lower value
[50] = locus YNL020C, strain ARK1, stronger effect = lower value
[51] = locus YNL161W, strain CBK1, stronger effect = lower value
[52] = locus YNL183C, strain NPR1, stronger effect = lower value
[53] = locus YNL207W, strain RIO2, stronger effect = lower value
[54] = locus YNL222W, strain SSU72, stronger effect = lower value
[55] = locus YNL307C, strain MCK1 (second series), stronger effect = lower value
[56] = locus YOL078W, strain AVO1, stronger effect = lower value
[57] = locus YOL136C, strain PFK27, stronger effect = lower value
[58] = locus YOR061W, strain CKA2, stronger effect = lower value
[59] = locus YOR119C, strain RIO1, stronger effect = lower value
[60] = locus YOR231W, strain MKK1, stronger effect = lower value
[61] = locus YOR329C, strain SCD5, stronger effect = lower value
[62] = locus YPL031C, strain PHO85, stronger effect = lower value
[63] = locus YPL153C, strain RAD53, stronger effect = lower value
[64] = locus YPL204W, strain HRR25, stronger effect = lower value
[65] = locus YPL209C, strain IPL1, stronger effect = lower value
[66] = locus YPL256C, strain CLN2, stronger effect = lower value
[67] = locus YPR025C, strain CCL1, stronger effect = lower value
[68] = locus YPR106W, strain ISR1, stronger effect = lower value
[69] = locus YPR111W, strain DBF20, stronger effect = lower value
[70] = strain NNK1, stronger effect = lower value
[71] = strain TSCII, stronger effect = lower value

Measured: normalized growth

CCOC(=O)C(O)(c1ccc(NC(=O)c2ccc(Cl)c(Cl)c2)cc1)C(F)(F)F (stereo not drawn)
inactive: [1] 0.998 | [2] 0.988 | [3] 1 | [4] 0.989 | [5] 0.996 | [6] 0.997 | [7] 0.993 | [8] 0.994 | [9] 0.997 | [10] 0.997 | [11] 0.874 | [12] 0.996 | [13] 0.991 | [14] 0.992 | [15] 0.92 | [16] 0.859 | [17] 0.926 | [18] 0.99 | [19] 0.992 | [20] 0.999 | [21] 0.933 | [22] 1 | [23] 0.915 | [24] 0.979 | [25] 0.892 | [26] 0.962 | [27] 0.953 | [28] 0.967 | [29] 0.928 | [30] 0.986 | [31] 1.01 | [32] 0.946 | [33] 0.913 | [34] 0.988 | [35] 0.914 | [36] 0.994 | [37] 0.953 | [38] 0.935 | [39] 0.901 | [40] 1 | [41] 0.994 | [42] 0.977 | [43] 0.939 | [44] 0.94 | [45] 0.886 | [46] 0.997 | [47] 0.941 | [48] 1 | [49] 0.986 | [50] 0.919 | [51] 0.99 | [52] 1.02 | [53] 0.992 | [54] 0.994 | [55] 0.91 | [56] 1 | [57] 0.895 | [58] 0.911 | [59] 0.957 | [60] 0.977 | [61] 1 | [62] 0.896 | [63] 0.912 | [64] 0.922 | [65] 0.996 | [66] 0.976 | [67] 1 | [68] 0.988 | [69] 0.986 | [70] 0.987 | [71] 0.993

CCOC(=O)C(NC(=O)c1cccc(Cl)c1)(Nc1nc2ccccc2s1)C(F)(F)F (stereo not drawn)
inactive: [1] 0.967 | [2] 0.957 | [3] 0.956 | [4] 0.96 | [5] 0.967 | [6] 0.962 | [7] 0.961 | [8] 0.973 | [9] 0.963 | [10] 0.952 | [11] 0.927 | [12] 0.955 | [13] 0.952 | [14] 0.956 | [15] 0.917 | [16] 0.906 | [17] 0.9 | [18] 0.954 | [19] 0.975 | [20] 0.957 | [21] 0.955 | [22] 0.963 | [23] 0.926 | [24] 0.943 | [25] 0.996 | [27] 1 | [28] 0.989 | [29] 1.01 | [30] 0.955 | [31] 0.98 | [32] 0.949 | [33] 0.915 | [34] 0.963 | [35] 0.949 | [36] 1.02 | [37] 0.937 | [38] 0.94 | [39] 0.929 | [40] 0.964 | [41] 1.01 | [43] 0.935 | [44] 1.02 | [45] 0.914 | [46] 0.967 | [47] 0.941 | [48] 0.964 | [49] 0.966 | [50] 0.931 | [51] 0.96 | [52] 1.07 | [53] 0.961 | [54] 0.968 | [55] 0.916 | [56] 0.962 | [57] 0.924 | [58] 0.939 | [59] 0.992 | [60] 0.967 | [61] 0.964 | [62] 0.917 | [63] 0.927 | [64] 0.913 | [65] 0.962 | [66] 0.894 | [67] 0.966 | [68] 0.962 | [69] 0.958 | [70] 0.971 | [71] 0.962
active: [26] 0.796 | [42] 0.823

S=C(NCCc1csc2ccccc12)Nc1ccc(Cl)cc1
inactive: [1] 0.923 | [2] 0.945 | [3] 0.945 | [4] 0.944 | [5] 0.956 | [6] 0.952 | [7] 0.942 | [8] 0.962 | [9] 0.95 | [10] 0.944 | [11] 0.797 | [12] 0.96 | [13] 0.931 | [14] 0.951 | [15] 0.815 | [16] 0.719 | [17] 0.816 | [18] 0.944 | [19] 0.9 | [20] 0.953 | [21] 0.934 | [22] 0.945 | [23] 0.819 | [24] 0.795 | [25] 0.735 | [27] 0.786 | [28] 0.721 | [30] 0.938 | [31] 0.677 | [32] 0.872 | [33] 0.863 | [34] 0.945 | [35] 0.759 | [36] 0.727 | [37] 0.914 | [38] 0.828 | [39] 0.787 | [40] 0.943 | [41] 0.886 | [43] 0.797 | [44] 0.752 | [45] 0.808 | [46] 0.946 | [47] 0.84 | [48] 0.941 | [49] 0.96 | [50] 0.795 | [51] 0.952 | [52] 0.754 | [53] 0.937 | [54] 0.952 | [55] 0.729 | [56] 0.945 | [57] 0.8 | [58] 0.811 | [59] 0.867 | [60] 0.789 | [61] 0.952 | [62] 0.768 | [63] 0.775 | [64] 0.809 | [65] 0.946 | [67] 0.945 | [68] 0.936 | [69] 0.917 | [70] 0.914 | [71] 0.922
active: [26] 0.5 | [29] 0.566 | [42] 0.536 | [66] 0.667

COc1ccccc1NC(=S)NCCc1ccc(OC)c(OC)c1
inactive: locus YAL013W, strain DEP1, stronger effect = lower value 0.997 | locus YBR229C, strain ROT2, stronger effect = lower value 1 | [8] 1.05 | locus YDR150W, strain NUM1, stronger effect = lower value 1.02 | locus YEL061C, strain CIN8, stronger effect = lower value 0.998 | locus YGR078C, strain PAC10, stronger effect = lower value 0.998 | [26] 0.979 | locus YHR087W, strain rtc3, stronger effect = lower value 1.02 | locus YJR043C, strain POL32, stronger effect = lower value 0.982 | locus YJR075W, strain HOC1, stronger effect = lower value 0.991 | locus YLR039C, strain RIC1, stronger effect = lower value 0.91 | locus YLR058C, strain SHM2 (second series), stronger effect = lower value 0.99 | locus YLR085C, strain ARP6, stronger effect = lower value 0.942 | locus YLR262C, strain YPT6, stronger effect = lower value 0.954 | locus YML094W, strain GIM5, stronger effect = lower value 1.1 | locus YMR219W, strain ESC1, stronger effect = lower value 0.999 | locus YMR263W, strain SAP30, stronger effect = lower value 0.989 | locus YNL153C, strain GIM3, stronger effect = lower value 1.02 | locus YNL298W, strain CLA4 (second series), stronger effect = lower value 0.952 | locus YNL322C, strain KRE1, stronger effect = lower value 0.997 | locus YNR030W, strain Alg12, stronger effect = lower value 1.02 | locus YPL055C, strain LGE1, stronger effect = lower value 1.03 | locus YPL241C, strain CIN2, stronger effect = lower value 0.927 | locus YPR135W, strain CTF4, stronger effect = lower value 1.04

S=C(NCc1cccs1)Nc1cc(Cl)cc(Cl)c1
inactive: [1] 0.942 | [2] 0.947 | [3] 0.936 | [4] 0.945 | [5] 0.944 | [6] 0.955 | [7] 0.944 | [8] 0.979 | [9] 0.947 | [10] 0.962 | [11] 0.912 | [12] 0.96 | [13] 0.967 | [14] 0.955 | [15] 0.894 | [16] 0.848 | [17] 0.867 | [18] 0.928 | [19] 0.936 | [20] 0.948 | [21] 0.95 | [22] 0.959 | [23] 0.891 | [24] 0.964 | [25] 0.739 | [26] 0.988 | [27] 0.961 | [28] 0.901 | [29] 0.946 | [30] 0.949 | [31] 0.958 | [32] 0.892 | [33] 0.879 | [34] 0.948 | [35] 0.874 | [36] 0.917 | [37] 0.953 | [38] 0.902 | [39] 0.923 | [40] 0.937 | [41] 0.944 | [42] 0.912 | [43] 0.931 | [44] 0.898 | [45] 0.883 | [46] 0.941 | [47] 0.918 | [48] 0.934 | [49] 0.944 | [50] 0.906 | [51] 0.946 | [52] 0.928 | [53] 0.928 | [54] 0.93 | [55] 0.935 | [56] 0.934 | [57] 0.897 | [58] 0.872 | [59] 0.936 | [60] 1.01 | [61] 0.949 | [62] 0.865 | [63] 0.862 | [64] 0.878 | [65] 0.942 | [66] 0.961 | [67] 0.949 | [68] 0.948 | [69] 0.952 | [70] 0.959 | [71] 0.936
